Measured values reported in PubChem BioAssay (NCATS).
Inconclusive results are not listed. Activity calls are given as the source filed them. Unless noted, calls follow the shape of the dose curve; as a rule, active = well fitted curve in either direction with a large enough effect (not every such curve was filed as active); inconclusive = small, poorly fitted or top-dose-only effect, or another doubt; inactive = flat fitted curve, though single readings scatter.

molecular target: Mitogen-activated protein kinase 10 (Mus musculus) (UniProt Q61831); test: JNK3 AlphaScreen Assay (AID 530); conditions: JNK3 lysate, c-Jun phosphorylation; series mostly up to 57.1 µM;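 also: kinase came from lysate of stimulated human HepG2 cells; signal reports phosphorylation of biotinylated GST-cJun 1-79 at Ser73 with 10 µM ATP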
Method in brief: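 Room-temperature AlphaScreen kinase assay; pre-activated HepG2 lysate as JNK3 source, biotin-GST-cJun(1-79) substrate, 10 uM ATP, compound 15 min preincubation.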

outcome, inactive:
Cc1ccccc1-c1nccc(NCc2cccs2)n1
FC(F)(F)c1ccccc1-c1nc(NCCN2CCOCC2)c2ccccc2n1
COc1ccc(-c2nc3cnc(Oc4cccc(Cl)c4)nc3n(C3CC3)c2=O)cc1
N#CCCn1c(=O)c(-c2ccc(F)cc2)nc2cnc(N3CCOCC3)nc21
Cn1c(=O)c(-c2cccs2)nc2cnc(N3CCNCC3)nc21
CS(=O)(=O)Nc1cccc(-c2ccc3ncnc(NC4CC4)c3c2)c1
CN1CCN(c2ncc3nc(CCc4ccccc4)c(=O)n(C4CC4)c3n2)CC1
Cc1ccccc1-c1ccc2ncnc(NC3CC3)c2c1
c1cncc(CNc2ncncc2-c2cccnc2)c1
Clc1ccccc1-c1nccc(NCc2cccs2)n1
O=c1c(-c2ccc(F)cc2)nc2cnc(Oc3ccccc3)nc2n1Cc1cccs1
FC(F)(F)c1ccccc1-c1nc(NCc2cccs2)c2ccccc2n1
COc1ccc(Oc2ncc3nc(-c4cn(C)c5ccccc45)c(=O)n(C4CC4)c3n2)cc1
COc1ccc(-n2c(=O)c(-c3ccc(F)cc3)nc3cnc(N4CCOCC4)nc32)cc1
CC(=O)NCCNc1ncnc2ccc(-c3ccoc3)cc12
COCCNc1ncnc2ccc(-c3cccc(NS(C)(=O)=O)c3)cc12
c1csc(CNc2ncnc3ccc(-c4ccoc4)cc23)c1
Cc1ccccc1-c1cc(N2CCN(C)CC2)ncn1
c1nc(NC2CCNCC2)c2cc(-c3ccoc3)ccc2n1
COc1ncc2nc(-c3ccc(F)cc3)c(=O)n(C)c2n1
COCCn1c(=O)c(-c2ccc(Cl)cc2)nc2cnc(Nc3ccccc3)nc21
CN1CCN(c2ccnc(-c3ccoc3)n2)CC1
COc1cccc(Cn2c(=O)c(-c3cccs3)nc3cnc(N(C)C)nc32)c1
Cc1nc2cnc(OCc3ccccc3)nc2n(C)c1=O
COc1ccccc1CCn1c(=O)c(-c2cccc(F)c2)nc2cncnc21
CN(C)c1ncnc2ccc(-c3ccoc3)cc12
COc1cccc(Nc2ncc3nc(CCc4ccccc4)c(=O)n(C)c3n2)c1
COc1ccc(-c2nc3cnc(Oc4ccccc4)nc3n(CCC#N)c2=O)cc1
COc1cccc(Nc2ncc3nc(-c4ccc(Cl)cc4)c(=O)n(C4CC4)c3n2)c1
CCNc1ncc2nc(-c3cn(C)c4ccccc34)c(=O)n(C)c2n1
CN1CCN(c2ncc3nc(-c4cccc(C#N)c4)c(=O)n(Cc4ccc(F)cc4)c3n2)CC1
COc1ccc(Oc2ncc3nc(-c4ccc(OC)cc4)c(=O)n(C)c3n2)cc1
Cc1nc2cnc(N3CCOCC3)nc2n(C[C@H]2CCCO2)c1=O
COc1cccc(Cn2c(=O)c(-c3ccc(F)cc3)nc3cnc(OC)nc32)c1

molecular target: 3',5'-cyclic-AMP phosphodiesterase 4B (Homo sapiens) (UniProt Q07343); test: qHTS Assay for Inhibitors of PDE-IV (AID 607; active = well fitted activation curve with a large enough effect in the main read-out, with a control signal flat, not every such curve was filed as active); conditions: HEK293 ACTOne CNG channel cells, membrane potential fluorescence; series mostly up to 22.9 µM
Sequence (Q07343 whole entry, looked up): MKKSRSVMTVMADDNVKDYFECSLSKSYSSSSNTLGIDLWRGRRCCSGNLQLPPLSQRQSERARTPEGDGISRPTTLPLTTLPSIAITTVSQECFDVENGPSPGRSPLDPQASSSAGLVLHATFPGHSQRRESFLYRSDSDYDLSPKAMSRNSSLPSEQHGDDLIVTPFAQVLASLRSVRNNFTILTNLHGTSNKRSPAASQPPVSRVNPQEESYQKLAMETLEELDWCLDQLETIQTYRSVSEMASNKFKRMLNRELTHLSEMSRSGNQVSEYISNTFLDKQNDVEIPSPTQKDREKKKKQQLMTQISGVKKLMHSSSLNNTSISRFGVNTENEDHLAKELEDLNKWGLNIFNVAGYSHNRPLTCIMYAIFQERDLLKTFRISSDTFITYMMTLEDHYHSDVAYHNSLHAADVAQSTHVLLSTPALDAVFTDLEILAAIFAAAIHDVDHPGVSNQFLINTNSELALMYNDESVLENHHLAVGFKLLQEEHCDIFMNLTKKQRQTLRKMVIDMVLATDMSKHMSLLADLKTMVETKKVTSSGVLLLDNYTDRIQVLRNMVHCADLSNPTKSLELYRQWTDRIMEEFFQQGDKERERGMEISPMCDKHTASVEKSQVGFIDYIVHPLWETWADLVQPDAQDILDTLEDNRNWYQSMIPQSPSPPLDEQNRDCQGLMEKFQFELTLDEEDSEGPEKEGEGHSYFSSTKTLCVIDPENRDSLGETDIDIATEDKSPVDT
Method in brief: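 ACTOne HEK293 cells carry a modified cAMP-gated CNG channel and express endogenous PDE4; plated 1000 cells/well, compounds up to 22.9 uM final. Membrane-potential dye fluorescence (ex 535/em 590) was read; parental cells received 10 uM forskolin + 100 uM RO 20-1724.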

Potency, inactive:
Cc1ccccc1-c1nccc(NCc2cccs2)n1
CN1CCN(c2ncc3nc(-c4ccc(F)cc4)c(=O)n(Cc4cccs4)c3n2)CC1
COc1ccc(-c2nc3cnc(N4CCN(C)CC4)nc3n(Cc3cccs3)c2=O)cc1
FC(F)(F)c1ccccc1-c1nc(NCCN2CCOCC2)c2ccccc2n1
COc1ccc(-c2nc3cnc(Oc4cccc(Cl)c4)nc3n(C3CC3)c2=O)cc1
N#CCCn1c(=O)c(-c2ccc(F)cc2)nc2cnc(N3CCOCC3)nc21
Cn1c(=O)c(-c2cccs2)nc2cnc(N3CCNCC3)nc21
CS(=O)(=O)Nc1cccc(-c2ccc3ncnc(NC4CC4)c3c2)c1
CN1CCN(c2ncc3nc(CCc4ccccc4)c(=O)n(C4CC4)c3n2)CC1
COCCn1c(=O)cnc2cnc(Nc3ccccc3)nc21
c1cncc(CNc2ncncc2-c2cccnc2)c1
O=c1c(-c2ccc(F)cc2)nc2cnc(Oc3ccccc3)nc2n1Cc1cccs1
COc1ccc(Oc2ncc3nc(-c4cn(C)c5ccccc45)c(=O)n(C4CC4)c3n2)cc1
COc1ccc(-n2c(=O)c(-c3ccc(F)cc3)nc3cnc(N4CCOCC4)nc32)cc1
CC(=O)NCCNc1ncnc2ccc(-c3ccoc3)cc12
COCCNc1ncnc2ccc(-c3cccc(NS(C)(=O)=O)c3)cc12
c1csc(CNc2ncnc3ccc(-c4ccoc4)cc23)c1
Cc1ccccc1-c1cc(N2CCN(C)CC2)ncn1
c1nc(NC2CCNCC2)c2cc(-c3ccoc3)ccc2n1
COc1ncc2nc(-c3ccc(F)cc3)c(=O)n(C)c2n1
COCCn1c(=O)c(-c2ccc(Cl)cc2)nc2cnc(Nc3ccccc3)nc21
CN1CCN(c2ncc3nc(-c4ccc(Cl)cc4)c(=O)n(-c4ccccc4)c3n2)CC1
CN1CCN(c2ccnc(-c3ccoc3)n2)CC1
COc1cccc(Cn2c(=O)c(-c3cccs3)nc3cnc(N(C)C)nc32)c1
Cc1nc2cnc(OCc3ccccc3)nc2n(C)c1=O
COc1ccc(-c2nc3cnc(Oc4ccccc4)nc3n(CCC#N)c2=O)cc1
COc1cccc(Nc2ncc3nc(-c4ccc(Cl)cc4)c(=O)n(C4CC4)c3n2)c1
CN1CCN(c2ncc3nc(-c4cccc(C#N)c4)c(=O)n(Cc4ccc(F)cc4)c3n2)CC1
COc1ccc(Oc2ncc3nc(-c4ccc(OC)cc4)c(=O)n(C)c3n2)cc1
COc1cccc(Cn2c(=O)c(-c3ccc(F)cc3)nc3cnc(OC)nc32)c1
